PubChem BioAssay AID1159580 (chemical genetic matrix, 2015)
Where “and” joins values, the source holds several entries; their conditions need not be identical. Equal values may be shown once. About 2,000 (36%) of roughly 5,500 compounds were called active. About 18% were inconclusive and are not listed. Cut-off read from the data, not from the text of the source: active = normalized growth mostly below about 0.91 (no sharp cut-off); inconclusive = no clear call, values can overlap the other calls; inactive = mostly above about 0.92. This is one part of the list.

Test: chemical genetic growth profiling, strain panel (AID 1159580);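 note: tested at 20 µM; growth read once vehicle control cultures reached saturation at 30 °C; 1 = growth at the plate median or of vehicle wells; lower values mean less growth of the strain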
Settings: S. cerevisiae deletion strains, growth OD

Measured: normalized growth

CCCCCC(O)C1C(=O)OC(C)C(O)/C=C/C=C/C=C/C=C/C=C(\C)C(O)CC(O)CC(O)CC(O)CC(O)CC(O)CC1O (configuration not stated)
inactive: locus YAL013W, strain DEP1, stronger effect = lower value 1.01 | locus YAL021C, strain ccr4, stronger effect = lower value 1.01 | locus YAL026C, strain drs2, stronger effect = lower value 0.994 | locus YAL030W, strain snc1, stronger effect = lower value 0.985 | locus YBL061C, strain skt5, stronger effect = lower value 0.982 | locus YBR009C, strain hhf1, stronger effect = lower value 0.996 | locus YBR021W, strain FUR4, stronger effect = lower value 1.02 | locus YBR023C, strain chs3, stronger effect = lower value 0.989 | locus YBR171W, strain sec66, stronger effect = lower value 0.982 | locus YBR229C, strain ROT2, stronger effect = lower value 1.01 | locus YBR231C, strain swc5, stronger effect = lower value 0.992 | locus YBR279W, strain paf1, stronger effect = lower value 0.993 | locus YCL011C, strain gbp2, stronger effect = lower value 1 | locus YCL016C, strain dcc1, stronger effect = lower value 0.986 | locus YCL029C, strain bik1, stronger effect = lower value 1.03 | locus YCL061C, strain MRC1, stronger effect = lower value 0.992 | locus YCL069W, strain vba3, stronger effect = lower value 0.993 | locus YCR088W, strain abp1, stronger effect = lower value 0.993 | locus YDL005C, strain med2, stronger effect = lower value 0.995 | locus YDL035C, strain GPR1, stronger effect = lower value 1.02 | locus YDL040C, strain nat1, stronger effect = lower value 0.99 | locus YDL074C, strain BRE1, stronger effect = lower value 1.01 | locus YDL101C, strain DUN1, stronger effect = lower value 1.01 | locus YDL134C, strain PPH21, stronger effect = lower value 1.01 | locus YDL185W, strain tfp1, stronger effect = lower value 1.03 | locus YDL192W, strain arf1, stronger effect = lower value 1.04 | locus YDR001C, strain nth1, stronger effect = lower value 0.983 | locus YDR069C, strain doa4, stronger effect = lower value 0.996 | locus YDR101C, strain arx1, stronger effect = lower value 1.02 | locus YDR137W, strain rgp1, stronger effect = lower value 1.01 | locus YDR150W, strain NUM1, stronger effect = lower value 1.02 | locus YDR159W, strain sac3, stronger effect = lower value 0.96 | locus YDR162C, strain NBP2, stronger effect = lower value 1.02 | locus YDR195W, strain ref2 0.96 | locus YDR297W, strain sur2, stronger effect = lower value 1.01 | locus YDR318W, strain mcm21, stronger effect = lower value 1.03 | locus YDR334W, strain swr1, stronger effect = lower value 0.986 | locus YDR335W, strain msn5, stronger effect = lower value 0.985 | locus YDR388W, stronger effect = lower value 1.03 | locus YDR392W, strain spt3, stronger effect = lower value 0.937 | locus YDR502C, strain sam2, stronger effect = lower value 1.01 | locus YEL003W, strain gim4, stronger effect = lower value 0.993 | locus YEL037C, strain rad23, stronger effect = lower value 1.02 | locus YEL061C, strain CIN8 (second series), stronger effect = lower value 0.98 | locus YEL061C, strain CIN8, stronger effect = lower value 1 | locus YER015W, strain faa2, stronger effect = lower value 0.991 | locus YER016W, strain bim1, stronger effect = lower value 0.986 | locus YER110C, stronger effect = lower value 1.02 | locus YER111C, strain swi4, stronger effect = lower value 0.996 | locus YER155C, strain BEM2 (second series), stronger effect = lower value 0.976 | locus YER155C, strain BEM2, stronger effect = lower value 1.02 | locus YER167W, strain BCK2, stronger effect = lower value 1.04 | locus YFR010W, strain ubp6, stronger effect = lower value 0.984 | locus YGL078C, strain dbp3, stronger effect = lower value 1.01 | locus YGL086W, strain mad1, stronger effect = lower value 1.03 | locus YGL167C, strain pmr1, stronger effect = lower value 0.984 | locus YGL173C, strain kem1, stronger effect = lower value 0.993 | locus YGL227W, strain vid30, stronger effect = lower value 0.989 | locus YGL240W, strain doc1, stronger effect = lower value 0.981 | locus YGL248W, strain PDE1, stronger effect = lower value 1.01 | locus YGL253W, strain hxk2, stronger effect = lower value 1 | locus YGR078C, strain PAC10, stronger effect = lower value 1 | locus YGR135W, strain pre9, stronger effect = lower value 1.02 | locus YGR229C, strain SMI1, stronger effect = lower value 1.02 | locus YGR252W, strain gcn5, stronger effect = lower value 1.04 | locus YHR013C, strain ard1, stronger effect = lower value 0.966 | locus YHR027C, strain rpn1, stronger effect = lower value 0.994 | locus YHR030C, strain SLT2, stronger effect = lower value 1.01 and 0.963 | locus YHR079C, strain IRE1 (second series), stronger effect = lower value 1.02 | locus YHR079C, strain IRE1, stronger effect = lower value 0.959 | locus YHR094C, strain hxt1, stronger effect = lower value 1.02 | locus YHR129C, strain ARP1, stronger effect = lower value 1 | locus YHR142W, strain chs7, stronger effect = lower value 1.01 | locus YHR200W, strain rpn10, stronger effect = lower value 1.02 | locus YIL066C, strain RNR3, stronger effect = lower value 1.01 | locus YIL073C, strain SPO22, stronger effect = lower value 1.12 | locus YIL125W, strain kgd1, stronger effect = lower value 1.03 | locus YIR030C, strain dcg1, stronger effect = lower value 1.02 | locus YJL092W, strain hpr5, stronger effect = lower value 0.985 | locus YJL095W, strain BCK1 (second series), stronger effect = lower value 0.988 | locus YJL095W, strain BCK1, stronger effect = lower value 1.01 and 0.975 | locus YJL115W, strain asf1, stronger effect = lower value 0.991 | locus YJL129C, strain trk1, stronger effect = lower value 0.976 | locus YJL134W, strain LCB3, stronger effect = lower value 1.01 | locus YJL154C, strain vps35, stronger effect = lower value 0.985 | locus YJL164C, strain tpk1, stronger effect = lower value 1 | locus YJL166W, strain qcr8, stronger effect = lower value 0.997 | locus YJL168C, strain set2, stronger effect = lower value 1.02 | locus YJL187C, strain SWE1 (second series), stronger effect = lower value 1 | locus YJL187C, strain SWE1, stronger effect = lower value 0.995 | locus YJR043C, strain POL32, stronger effect = lower value 1.03 | locus YJR066W, strain TOR1, stronger effect = lower value 0.939
